ClpP mod – qHTS Assay for Activators of ClpP; AID 651965, 2013; 340,000 compounds, 1.9% hits; ATP-dependent Clp protease proteolytic subunit (Bacillus subtilis (strain 168)), P80244; purified B. subtilis ClpP, FRET peptide cleavage, 20 min; Potency, µM (doses to about 57.5 µM), without a hit: at the highest dose activity change, negative = active; active = well fitted falling curve with a large enough effect; inconclusive = small, poorly fitted or top-dose-only effect; inactive = no such curve, though single readings can be large or run the other way; also: potency is read from the fitted curve at half-maximal effect; the source files actives as falling curves though it sought activators and does not explain the sign; nearly all actives have a fitted effect of over 65% in size
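Buffer: 100 mM Tris/HCl pH8, 100 mM KCl, 0.05% low protease BSA, 2.5% glycerol, 0.01% Tween-20. ClpP 10 microg/mL final; 20 min RT; delta FRET normalized to ADEP and DMSO controls.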
KCNH2 WT inh – blocks the wildtype human KCNH2 potassium channel. Q12809. U2OS, BacMam KCNH2, thallium flux FluxOr; active compounds read low. activity change, % at 1.84 µM. 340,000 compounds, 0.37% hits. AID 720551;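 active = maximum activity change below -70%; inconclusive = maximum activity change between -70% and -50%; inactive = maximum activity change above -50%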; also: % is scaled to controls: 0 for no effect and ±100 for the full control effect
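U2OS cells transduced with wild-type KCNH2 virus are loaded with FluxOr dye for 45 min, and thallium flux is measured in kinetic reads before and after stimulation buffer. Rate constants are normalized to DMSO controls.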
KCNH2 3.1 inh – blocks the human KCNH2 3.1 channel isoform. U2OS KCNH2 3.1, thallium flux FluxOr; active compounds read low. activity change, % (tested at about 1.8 µM). 340,000 compounds, 0.95% hits. AID 720553;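 active = maximum activity change below -70%; inconclusive = maximum activity change from -70% to -50%; inactive = maximum activity change above -50%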;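 also: thallium influx rate constant from kinetic fluorescence after stimulation buffer; % is scaled to controls: 0 for no effect and ±100 for the full control effect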
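FluxOr-based Tl+ influx in U2OS cells transduced with KCNH2 3.1 virus; rate constants normalized to DMSO controls.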
ALOX12 inh – blocks human arachidonate 12S-lipoxygenase; P18054; purified 12hLO, xylenol orange hydroperoxide absorbance; Potency, µM (series often up to 108 µM), for inactives: at the highest dose activity change, negative = inhibition, most hits filed as inhibitors; 580,000 compounds, 1.1% hits; active = well fitted inhibition curve with a large enough effect; inconclusive = small, poorly fitted or top-dose-only effect, or another doubt; inactive = no such curve, though single readings can be large or run the other way; also: potency is read from the fitted curve at half-maximal effect; % is scaled to controls: 0 for no effect and ±100 for the full control effect
Target sequence (P18054 whole entry, looked up): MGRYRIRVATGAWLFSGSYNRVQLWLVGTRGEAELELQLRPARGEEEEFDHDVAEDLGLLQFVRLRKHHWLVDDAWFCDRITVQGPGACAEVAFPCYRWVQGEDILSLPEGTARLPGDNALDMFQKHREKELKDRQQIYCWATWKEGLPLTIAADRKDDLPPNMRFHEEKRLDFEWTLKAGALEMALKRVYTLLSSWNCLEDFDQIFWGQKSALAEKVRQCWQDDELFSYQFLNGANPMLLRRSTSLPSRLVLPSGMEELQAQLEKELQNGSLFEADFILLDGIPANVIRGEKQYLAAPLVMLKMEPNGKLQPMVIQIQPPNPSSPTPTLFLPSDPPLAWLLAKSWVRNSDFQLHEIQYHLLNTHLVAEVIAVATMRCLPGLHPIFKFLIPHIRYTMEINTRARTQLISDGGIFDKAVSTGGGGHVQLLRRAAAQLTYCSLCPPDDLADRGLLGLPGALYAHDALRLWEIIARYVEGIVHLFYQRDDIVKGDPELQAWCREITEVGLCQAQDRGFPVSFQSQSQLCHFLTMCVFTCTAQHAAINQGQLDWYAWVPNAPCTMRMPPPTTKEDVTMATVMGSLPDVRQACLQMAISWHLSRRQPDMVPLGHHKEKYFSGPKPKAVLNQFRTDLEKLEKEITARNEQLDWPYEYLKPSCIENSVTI
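Purified human 12hLO (150 nM final) in 25 mM Hepes, 0.01% Triton X-100, pH 7.0 was preincubated 15 min at room temperature with compound. Then 40 uM arachidonic acid was added, 30 min. Hydroperoxide was read by Fe-XO absorbance ratio 573/405 nm.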
LDHA inh – LDHA (human) enzyme inhibition. P00338. purified LDHA, NADH/diaphorase-resazurin fluorescence; active compounds read low. activity change, % (values are at about 110 or 230 µM). 480,000 compounds, 0.15% hits. AID 1347041; in the data active = activity change below about -30%; inconclusive = mostly about -25% to -30%;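 also: plate controls were DMSO wells for no effect and wells without enzyme for full effect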
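Enzyme activity of human lactate dehydrogenase 5 (2 nM; 0.06 mM NADH, 0.2 mM pyruvate, 5 min, RT) is measured via a resazurin/diaphorase fluorescence readout of residual NADH.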
BCR signal inh – inhibitors of chronic active B-cell receptor signaling; 340,000 compounds, 0.05% hits; AID 493014; Potency, µM (doses to about 46.1 µM), for the others: at the top dose activity change, negative = inhibition, usual class: inhibitors; ABC-DLBCL IkBa-CBG/CBR reporter, luminescence ratio, 4 h; active = well fitted inhibition curve with a large enough effect in the signal ratio, with a control signal flat, not every such curve was filed as active; inconclusive = small, poorly fitted or top-dose-only effect, or effect the other way, or a change in a side signal; the % refers to the signal ratio;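 also: potency is read from the fitted curve at half-maximal effect; plate controls were basal doxycycline-induced cells for no effect and cells given 10 µM MG132 for full effect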
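Doxycycline induced both beetle luciferases in TMD8 lymphoma cells; IKK-driven degradation limits the IkappaBalpha-fused green signal, while red luminescence normalises for cell number and nonspecific effects. Compounds tested up to 46 uM, 4 hrs.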
* = called active by the depositor; u = inconclusive; x = not tested or not shown; [ ] = dose if it differs, or a comment. A selection: hits, their analogues and other compounds. The true share with any hit is near 3%.

SMILES	ClpP mod	KCNH2 WT inh	KCNH2 3.1 inh	ALOX12 inh	LDHA inh	BCR signal inh
CC1CCN(CCCOc2ccc(OCc3ccccc3)cc2)CC1	-1%	16	-80*	u	-20	1%
Cc1nc(C#N)c(NCC(c2cccs2)N2CCOCC2)o1 (stereo not drawn)	x	x	x	-23%	0	x
CNC(=O)C1CCN(CCc2ccncc2)CC1	x	x	x	26%	5	x
CC1=C(C#N)C(c2ccccc2)C2=C(CC(C)(C)CC2=O)N1 (stereo not drawn)	x	x	x	5%	9	x
O=Cc1cccn1-c1ccc(Br)cc1Br	x	x	x	-10%	-20	x
CCN(C(=O)CSc1nnc(Nc2ccccc2C)s1)C1CCS(=O)(=O)C1 (stereo not drawn)	28µM*	5	4	0%	-3	-16%
CCOc1ccc2nc(N(CCN(C)C)C(=O)c3cc4ccccc4cc3OC)sc2c1	-1%	u	4	x	-1	-10%
CCOc1ccc(NC(=O)CSC2=C(C#N)C(c3ccccc3Cl)C(C(C)=O)=C(C)N2)cc1 (stereo not drawn)	x	x	x	32µM*	5	x
CCCOC(=O)c1c(-c2ccc(OC)cc2)csc1NC(=O)c1ccoc1C	x	x	x	u	-2	x
CCOc1ccc(-c2cn3c(n2)sc2cc(C(=O)NCCc4ccc(OC)c(OC)c4)ccc23)cc1	35µM*	x	x	u	-1	x
COC(=O)C(C)NC(=S)N1CCN(c2c(F)cc3c(=O)c(C(=O)O)cn(C4CC4)c3c2OC)CC1C (stereo not drawn)	4%	5	-1	8.9µM*	4	1%
O=C(O)c1ccccc1Nc1cc(Cl)ccc1C(=O)O	x	x	x	-22%[12.5 µM]	x	x
O=c1[nH]c(Nc2ccccc2)cc2ccccc12	28µM*	-3	0	u	16	u
Cc1ccc(Cn2cccc2-c2nc(-c3ccc(F)cc3)no2)cc1	x	x	x	-1%	x	x
O=C(CCCN1C(=O)/C(=C/c2ccc3c(c2)OCO3)SC1=S)Nc1ccc(C(=O)O)cc1	0%	-18	13	14µM*	0	1%
Cc1ccc(-c2cc(C(=O)NCCc3ccccn3)c3ccccc3n2)c(C)c1	28µM*	15	-43	-1%	-8	10%
Cc1nn(C)c2c1c(-c1ccccc1)cc(=O)n2Cc1ccccc1Cl	28µM*	x	x	-30%	0	x
CC(=O)N1CCC2(CC1)C/C(=N\NC(=S)Nc1ccc(C)cc1)c1cc(O)ccc1O2	-30%	1	-3	45µM*	1	10%
CC(CCc1ccccc1)NC(=O)COC(=O)c1cccc2ccccc12 (stereo not drawn)	25µM*	1	-16	2%	-4	4%
O=C1C=CC(=O)C(CNc2ccc(C(=O)OCc3ccccc3)cc2)=C1	-1%	-23	-10	16µM*	27	x
COc1cccc(Nc2ccc3c(n2)C(C)(C(=O)NCC2CC2)CN(C)C3)c1 (stereo not drawn)	x	x	x	37%[176 µM]	x	x
Cc1ccc(-c2cc(C(=O)N(C)CC(=O)Nc3ccccc3Br)c3ccccc3n2)o1	25µM*	4	-3	u	-3	-2%
CCCCC(CC)CNC(=O)CCC(=O)NCC(CC)CCCC (stereo not drawn)	x	x	x	u	6	x
CCn1c(CO)nnc1C1CC(NC(=O)Cc2c(C)[nH]c(=O)[nH]c2=O)C1 (stereo not drawn)	x	x	x	32%	x	x
Cc1c2cccn2cc[n+]1C	10µM*	-20	4	32%[57.4 µM]	-19	1%
SMILES	ClpP mod	KCNH2 WT inh	KCNH2 3.1 inh	ALOX12 inh	LDHA inh	BCR signal inh
Cc1cc(=O)oc2cc(OCC(=O)NCC3(N4CCN(C)CC4)CCCCC3)ccc12	x	x	x	-2%	-2	x
CCCc1c(C)c2ccccc2[nH]c1=O	-18%	-6	-8	u	-7	-4%
Oc1c(Br)cc(Br)cc1C=Nc1ccc(F)c(Cl)c1	x	x	x	4.5µM*	42	x
Cc1nc(C)c(CCC(=O)Nc2ccccc2Cl)c(=O)[nH]1	x	x	x	-24%	-1	x
Cc1ccc(NC(=S)NCC2(C)CC(NC(=S)Nc3ccc(C)cc3C)CC(C)(C)C2)c(C)c1 (stereo not drawn)	x	x	x	7.1µM*	-5	x
CNC(=S)NNC(=O)c1ccc(Cl)c(Cl)c1	x	x	x	41%	-8	x
C=CCOc1ccccc1NC(=O)c1ccccc1	x	x	x	1%	0	x
Nc1c(C(=O)OCC2CCCO2)c2nc3ccccc3nc2n1C1CCCCC1 (stereo not drawn)	14µM*	0	25	10%	12	1%

From PubChem BioAssay
